# Measured potencies and affinities stand elsewhere. Calls of active or inactive are those of the source. How the calls were made is not given here.
# Target: Large T antigen (Simian virus 40) (UniProt P03070)
# Experiment: SV40 large T antigen ATPase inhibitors, SAR follow-up, biochemical, ADP-Hunter detection, purified TAg, synthesized compounds, set 3 (AID 485288)
# Large T antigen (Simian virus 40), sequence (P03070 whole entry, looked up): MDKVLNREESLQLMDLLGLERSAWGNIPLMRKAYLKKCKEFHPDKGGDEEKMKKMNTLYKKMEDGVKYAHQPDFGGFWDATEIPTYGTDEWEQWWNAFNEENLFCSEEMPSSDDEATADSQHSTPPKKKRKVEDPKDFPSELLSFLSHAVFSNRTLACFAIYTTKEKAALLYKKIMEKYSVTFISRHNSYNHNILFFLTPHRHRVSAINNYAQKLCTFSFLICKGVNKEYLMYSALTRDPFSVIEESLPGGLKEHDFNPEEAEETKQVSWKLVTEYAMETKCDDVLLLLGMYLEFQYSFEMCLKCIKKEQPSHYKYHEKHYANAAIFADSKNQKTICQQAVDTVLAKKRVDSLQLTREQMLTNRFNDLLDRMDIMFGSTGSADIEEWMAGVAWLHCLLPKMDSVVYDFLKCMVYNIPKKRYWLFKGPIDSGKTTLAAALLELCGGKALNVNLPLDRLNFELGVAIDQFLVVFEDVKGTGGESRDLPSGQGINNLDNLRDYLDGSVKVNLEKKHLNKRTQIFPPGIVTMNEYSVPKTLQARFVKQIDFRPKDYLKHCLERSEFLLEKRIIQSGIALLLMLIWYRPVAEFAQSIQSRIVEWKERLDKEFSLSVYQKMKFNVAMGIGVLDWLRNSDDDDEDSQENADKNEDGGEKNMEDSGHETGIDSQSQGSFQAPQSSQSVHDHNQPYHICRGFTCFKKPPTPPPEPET
row,Compound,outcome
1,Cc1ccc(-n2nnnc2C(C)(C)N2CCCCC2)cc1,inactive
2,Cc1ccccc1-n1nnnc1C(C)(C)N1CCCC1,inactive
3,CC(C)(c1ccc(O)cc1)c1ccc(Cl)cc1,inactive
4,Oc1ccccc1Cc1ccccc1O,inactive
5,FC(F)(c1nnnn1-c1ccccc1)c1nnc2ccccn12,inactive
6,CC(=O)c1cc(C(C)(C)c2ccc(O)cc2)cc(C(C)=O)c1O,inactive
7,Oc1ccc(Cl)cc1Cc1cc(Cl)ccc1O,inactive
8,CC(C)(c1nnnn1-c1ccccc1)N1CCOCC1,inactive
9,CC(C)(c1nnnn1-c1ccc(Cl)cc1)N1CCN(C(=O)c2ccco2)CC1,inactive
